Source: PubChem
Only a selection was taken, and hits are over-represented in it overall.
HTT promoter inh – HTT promoter inhibition; 48,000 tested, 0.93% active; AID 1508623; Potency, µM (top dose mostly 57.5 µM), inactives show at the top dose activity change, negative = inhibition, most hits filed as inhibitors; HEK293 HTT promoter firefly luciferase reporter, 24 h; also: nearly all actives have a fitted effect of over 50% in size
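Quantitative HTS used concentration series of up to 57.5 uM final on HEK293 luciferase reporter cells, 24 h at 37 degrees C. Readout was Dual-Glo firefly luminescence.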
NTMT1 inh – inhibitors of human N-terminal methyltransferase NTMT1; Q9BV86; Potency, µM (titrated, usually from 114 µM), without a hit: at the top dose activity change, negative = inhibition, hits mostly inhibitors; 59,000 tested, 2.5% active; AID 1645870; NTMT1 MTase-Glo SAH luminescence, purified enzyme;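 also: plate controls were DMSO vehicle for no effect and no enzyme for full effect; nearly all actives have a fitted effect of over 65% in size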
Target sequence (Q9BV86 whole entry, looked up): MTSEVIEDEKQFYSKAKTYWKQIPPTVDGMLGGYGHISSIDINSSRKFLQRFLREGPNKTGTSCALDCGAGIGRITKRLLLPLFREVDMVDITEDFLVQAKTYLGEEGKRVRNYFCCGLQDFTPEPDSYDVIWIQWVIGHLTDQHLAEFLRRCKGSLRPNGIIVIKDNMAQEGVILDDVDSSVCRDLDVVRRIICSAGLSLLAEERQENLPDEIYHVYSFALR
HTT-AS act – activators of huntingtin-antisense promoter activity; 48,000 tested, 0.24% active; HEK293 HTT-AS promoter firefly luciferase reporter, 24 h; response scale: percent change from vehicle, -100% = no light; Potency, µM (doses to about 57.5 µM), without a hit: at the top dose activity change, positive = activation, most hits filed as activators; AID 1508624; also: nearly all actives have a fitted effect of over 55% in size
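HEK293 Fluc reporter, 2,500 cells/well, 24 h pre-culture; cpds up to 57.5 uM final, 24 h 37 degrees C; Dual-Glo, 10 min RT; normalized vehicle = 0%, zero RLU = -100%.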
An asterisk follows results filed as active; ? = inconclusive; . = not tested or not shown; ! = not active in a repeat; [ ] = another dose, or the depositor's remark. Calls follow the shape of the dose curve; as a rule, active = well fitted curve in the direction sought with a large enough effect; inconclusive = small, poorly fitted or top-dose-only effect, or another doubt; inactive = no such curve, though single readings can be large; an effect the other way counts as inactive or inconclusive. Potency is read from the fitted curve at half-maximal effect.

SMILES | HTT promoter inh | NTMT1 inh | HTT-AS act
CC(C)N=C(N)/N=C(\N)Nc1ccc(Cl)cc1 | -13% | 18%[57.5 µM] | -8%
COc1c(NS(=O)(=O)c2ccc(C)cc2)cccc1C(=O)Nc1nc(-c2ccccc2)cs1 | . | 18% | .
CC(C)CCNC(=O)c1c[nH]c2ccc(S(=O)(=O)Nc3cccc(C(F)(F)F)c3)cc2c1=O | ? | 2% | -40%
CN(C)CC1CCOC1(c1ccccc1)c1ccccc1 (stereo not given) | . | 5%[12.6 µM] | .
CCOc1ccc(NC(=O)c2ncn(-c3ccccc3)n2)cc1 | 36% | -3% | 8.9µM*
O=C1NC(=O)/C(=C\c2ccc(-c3ccc(F)cc3O)o2)S1 | . | 28µM* | .
CC(Oc1cc(-n2cnc3ccc(CN4CCN(C)CC4)cc32)sc1C(N)=O)c1ccccc1C(F)(F)F (stereo not given) | . | -18%[57.5 µM] | .
CC(=O)N1c2ccc(S(=O)(=O)Nc3ccc(C)c(Cl)c3)cc2CC1C (stereo not given) | -30% | ? | -39%
CCCn1c(/C=C/c2ccccc2)nc2ccccc21 | 64% | ? | ?
COc1cccc(NC(=O)CN(CCc2ccccc2)S(=O)(=O)c2ccc(Cl)cc2)c1 | -18% | 2.5µM* | -15%
Oc1cc(CNC(=S)/C=C/c2cc(O)c(O)c(Br)c2)cc(O)c1O | . | 45µM* | .
O=C(COc1ccccc1)Nc1ccc(S(=O)(=O)N(Cc2ccccc2)c2ccccc2)cc1 | -7% | -6% | 3%
CCOc1ccc(CCNC(=O)c2cccc(C(=O)c3ccccc3)c2)cc1OCC | . | 5% | .
CCCCOc1ccc(C(=O)NCCc2csc(-c3ccc(OC)cc3)n2)cc1 | 22µM* | 4% | -40%
O=C(Nc1cccc(C(F)(F)F)c1)c1cc(-c2ccc(Cl)cc2)on1 | -6% | 8% | -8%
CCOC(=O)[C@H](CCc1ccccc1)CC1(C(=O)N[C@H]2CCc3ccccc3N(CC(=O)O)C2=O)CCCC1 | . | 3%[57.5 µM] | .
CCN(CC)c1cc(C)c2cc(NC(=O)c3cc(OC)cc(OC)c3)ccc2n1 | -4% | -15% | -18%
COc1cc(-c2nc(Nc3ccc(F)c(F)c3)c3ccccc3n2)cc(OC)n1 | . | -24% | .
COc1ccc(NC(=O)Nc2ccc(-c3nc4ccccc4[nH]3)cc2)cc1OC | . | -1% | .
CC(C)C[C@H](NC(=O)[C@H](Cc1ccccc1)NC(=O)OCc1ccccc1)C(=O)C=O | . | 3% | .
COc1ccc(C2=C(C)C(=O)N(Cc3ccc(C(=O)Nc4cccc(F)c4)cc3)S2(=O)=O)cc1 | ? | -5% | -41%
CCN(CC)CCOCCOC(=O)C1(c2ccccc2)CCCC1 | -13% | 10µM* | -9%
O=C(Nc1cc(-c2nc3cc(Cl)ccc3o2)ccc1Cl)c1cccc2ccccc12 | 25% | 3% | 18µM*
Cc1c(C(=O)OCC2CC2)[nH]c2c1C(=O)CC(c1ccco1)C2 (stereo not given) | . | -20% | .
Cc1ccc(S(=O)(=O)Nc2cc(Br)ccc2C(=O)Nc2nc(-c3ccccc3)cs2)cc1 | . | -22%[57.5 µM] | .
SMILES | HTT promoter inh | NTMT1 inh | HTT-AS act
Cc1cccc(N2CCN(c3ncnc4c3nc3n4CCCCC3)CC2C)c1 (stereo not given) | 5µM* | -4% | -93%
O=C1Nc2ccc(S(=O)(=O)Nc3ccccc3O)c3cccc1c23 | -9% | -20% | 3%
O=C(Nc1nc2cc(C(F)(F)F)ccc2s1)c1ccc(-c2cccc([N+](=O)[O-])c2)o1 | . | 11% | .
Cc1[nH]cnc1CN1CCN(C(=O)N[C@@H](CC(C)C)C(=O)O)[C@@H](Cc2ccccc2)C1=O | . | 12% | .
Clc1ccccc1-c1ccc2ncnc(NCc3cccs3)c2c1 | . | 5% | .
Cc1cccc(N2CCN(C(=O)C3CCN(C(=O)c4cc5sccc5n4C)CC3)CC2C)c1 (stereo not given) | 22µM* | -1% | -55%
Nc1nc(=S)c2[nH]cnc2[nH]1 | ? | 3.5µM* | -13%
COc1cccc(NC(=O)C2CCN(S(=O)(=O)c3cc(-c4noc(C)n4)ccc3C)CC2)c1 | 13µM* | 15% | -53%
Cn1cnnc1SCC(=O)Nc1cc(C(=O)O)cc(C(=O)O)c1 | -9% | 7% | 7%
COc1ccccc1NC(=O)CCCOc1cc(=O)n(C)c2ccccc12 | 37% | -7% | 23%
CCS(=O)(=O)N1CCc2cc(C(=O)Nc3cccc(C(C)=O)c3)ccc21 | 20% | ? | 0%
COc1ccc(-c2nc(CSCC(=O)N3CCN(c4ccc(F)cc4)CC3)c(C)o2)cc1 | 13µM* | 10% | -51%
CCc1ccc(S(=O)(=O)c2cnc(SCC(=O)Nc3ccc(OC)cc3OC)[nH]c2=O)cc1 | 9% | -18% | 22%
COc1ccc(-n2c(=O)[nH]c3cc(C(=O)NCc4ccc(Cl)cc4)sc3c2=O)nc1OC | . | 21%[57.5 µM] | .
O=C1CCCC2=C1C(c1[nH]ncc1Cl)NC(=NCc1ccoc1)N2 (stereo not given) | . | 9% | .
O=C(Nc1ccc2oc(-c3cccnc3)nc2c1)c1ccc(-c2cccc(Cl)c2)o1 | ? | 25µM* | -33%
CCOC(=O)c1ccc(N2C(=O)c3[nH]nc(-c4ccc(OCC)cc4)c3C2c2cccs2)cc1 (stereo not given) | ? | 16% | -37%
Cc1cc(Nc2ncc3cc(-c4c(Cl)cccc4Cl)c(=O)n(C)c3n2)ccc1F | . | 12%[57.5 µM] | .
CCC(=O)N1CCc2cc(Br)cc(S(=O)(=O)N3CCCC(C(=O)N(C)c4ccc(Br)cc4)C3)c21 (stereo not given) | -37% | 89µM* | -42%
CSc1ccc(/C=C/c2nc3ccccc3n2S(=O)(=O)c2cccc(Cl)c2)cc1 | ? | 6.3µM* | -70%
CC(C)N(CCC(=O)c1ccc2ccccc2c1)Cc1ccccc1 | . | 50µM* | .
CC(C)CC(=O)O[C@@H]1OC=C(CO[C@@H]2O[C@H](CO[C@@H]3O[C@H](CO)[C@@H](O)[C@H](O)[C@H]3O)[C@@H](O)[C@H](O)[C@H]2O)[C@H]2C[C@H](O)[C@@H](CO)[C@@H]12 | . | 5%[12.6 µM] | .
COc1cc(OC)cc(C(=O)Nc2ccc3c(c2)OCCO3)c1 | 51% | 32µM* | ?
Cc1ccc(C)c(NC(=O)c2ccc3c(c2)CCCN3S(C)(=O)=O)c1 | 34% | -1% | 7.9µM*
CC1OC2OC3C(OCC(O)C3O)OC(=O)C34CCC(C)(C)CC3C3=CCC5C6(C)CC(O)C(OC7OC(CO)C(O)C(O)C7OC7OCC(OC(=O)CC(C)(O)CC(=O)OC1C(OC1OCC(O)C(O)C1O)C2O)C(O)C7O)C(C)(CO)C6CCC5(C)C3(C)CC4O (stereo not given) | . | 3%[29.8 µM] | .
SMILES | HTT promoter inh | NTMT1 inh | HTT-AS act
Cc1ccc(C(=O)Nc2ccc(S(=O)(=O)N(Cc3ccccc3)c3ccccc3)cc2)cc1 | ? | 13% | -35%
CC(=O)OC1C(O)CC2(C)C(CCC3(C)C2CC=C2C4C5(CCC(CO[C@@H]6O[C@H](CO)[C@@H](O)[C@H](O)[C@H]6O)(OC5=O)C4(C)O)C(O)CC23C)C1(C)C (stereo not given in full) | . | -9%[12.6 µM] | .
CC1=C(C(=O)Nc2ccc(Cl)cc2)C(c2ccccc2Br)N=C(Nc2nc3ccccc3o2)N1 (stereo not given) | . | 16% | .
COCCNC(=O)c1ccc2nc(CCc3ccccc3)oc2c1 | 24% | 89µM* | ?
COC(=O)c1ccc(CN(Cc2ccc(OC)c(OC)c2)S(=O)(=O)c2cc(C(=O)Nc3cccc(C)c3)ccc2F)cc1 | -20% | -1% | -3%
COc1cccc(N2CCN(C(=O)c3ccc(NC(=O)c4nsc5ccccc45)cc3)CC2)c1 | 14µM* | -13% | -71%
